# EWS-Fli block: blocks EWS/Fli oncoprotein-driven transcription; A673 NR0B1-luciferase reporter, viability-normalised; inhibition, % at 12.6 µM; 0.67% of 350,000 active; AID 651661;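 active = mean inhibition of at least 50% after viability correction, with every replicate also passing that limit; inconclusive = mean reaches 50% but only one of two replicates passes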;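 also: firefly luciferase signal divided by Alamar Blue viability fluorescence both relative to DMSO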
# CFTR F508del cor: CFTR F508del correction in bronchial cells; CFBE cells, YFP halide quenching; stimulated with forskolin plus potentiator P3; % fluorescence drop versus neutral controls; activity (quench increase), % at 7.58 µM; 0.36% of 350,000 active; AID 720511;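 active = mean added fluorescence quench of at least 8% versus neutral control, with both replicates also reaching 8%; inconclusive = only one of the mean or replicate conditions met; inactive = mean below 8% and not both replicates reaching 8%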;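 also: cells transiently co-express mutant CFTR-F508del with the halide-sensitive YFP; corrector assay measuring rescue of mutant channel to the surface after 24 h compound exposure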
# INS-1E GSIS act: GLuc luminescence reporter in INS-1E cells, primary screen for activators of glucose-dependent secretion of insulin. activation, % at 16.6 µM. AID 743287. 0.61% of 370,000 active. INS-1E GLuc reporter insulin secretion, 2-3 h;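 active = lowest replicate activation of at least 40%, so every replicate reaches that level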;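 also: 0% = median of neutral control wells and 100% = median of IBMX positive control wells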
# PGC1a acetyl inh: lowers PGC1a acetylation signal in U2OS cells. AlphaScreen anti-acetyl-lysine; with virally co-expressed GCN5 acetyltransferase. inhibition, % at 15.6 µM. 0.17% of 350,000 active;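 active = every replicate shows inhibition of at least 40%; inconclusive = mean inhibition at least 40% but some replicate below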;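 also: 0% = neutral control wells and 100% = positive control wells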
# PAX8 reporter: lowers PAX8-driven luciferase in RMG-I cells; RMG-I TPO-luciferase reporter, SteadyGlo, 24 h; inhibition, % at 12.6 µM; 1.2% of 360,000 active; AID 652154;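 active = mean replicate inhibition at least 60% with every replicate also reaching 60%; inconclusive = only one of the two criteria is met; inactive = mean below 60% and not all replicates reaching 60%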;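 also: luciferase light reporting Pax8 driven TPO promoter activity; plate controls were median of neutral control wells for no effect and mitoxantrone controls for full effect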
# Env fusion inh: HIV envelope-mediated fusion inhibition; inhibition, % at 12.3 µM; HeLa-JRFL Env/CEM21 cell fusion, luciferase; 1.1% of 360,000 active;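 active = mean replicate inhibition score of at least 50 and every replicate individually at or above 50; inconclusive = only one of the two criteria met; inactive = mean below 50 and not all replicates reaching 50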;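 also: 0% = plate neutral controls and 100% = maraviroc near 300 nM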
# * marks the source's active call; other numbers are inactive results; ? = inconclusive; . = no result given; [ ] = dose if it differs, or a comment. This is a sample that favours compounds with a hit; in the whole collection about 2.7% have one here.
SMILES,EWS-Fli block,CFTR F508del cor,INS-1E GSIS act,PGC1a acetyl inh,PAX8 reporter,Env fusion inh
CCNC(=O)C[C@@H]1CC[C@@H]2[C@H](COc3ccc(NC(=O)Nc4c(C)noc4C)cc3C(=O)N2C)O1,-9.0,-4.4,-1.7,-6.4,-5.4,-9.0[16.7 µM]
O=C(CCN1C(=O)/C(=C/c2ccccc2Cl)SC1=S)Nc1ccccc1C(=O)O,6.3,0.6,2.6,-0.7,100.5*,-15.8
C[C@@H]1CN([C@@H](C)CO)C(=O)Cc2cc(NC(=O)Nc3ccc(C(F)(F)F)cc3)ccc2O[C@H]1CN(C)CC1CCCCC1,59.1*,-0.8,9.0,-17.6,-34.4,7.7[16.7 µM]
CCC(=O)N(C)C[C@H]1Oc2ncc(-c3ccccc3OC)cc2C(=O)N([C@H](C)CO)C[C@@H]1C,-12.7,0.4,-18.2,-7.4,.,-2.1[16.7 µM]
C[C@H]1CN([C@@H](C)CO)C(=O)Cc2cc(NS(=O)(=O)c3ccccc3)ccc2O[C@@H]1CN(C)C(=O)Nc1ccc(F)cc1,-5.3,0.2,-5.1,4.3,-11.5,.
NC(=O)COC(=O)CC(NC(N)=O)c1ccc(Cl)cc1 (stereo unspecified),-15.0,-0.3,.,106.6*,-11.5,.
COc1cc2c(cc1NC(=S)Nc1cccc3ccccc13)oc1ccccc12,.,.,.,-14.3,.,.
COC(=O)c1ccc(/C=C(/NC(=O)c2ccccc2)C(=O)N2CCOCC2)cc1,.,0.2,20.5,-3.8,0.1,4.1
C[C@@H]1CN([C@H](C)CO)C(=O)c2cc(C#Cc3ccc(F)cc3)cnc2O[C@H]1CN(C)S(C)(=O)=O,-11.8,0.3,6.9,4.9,.,8.0[16.7 µM]
COc1ccc(-c2cc3c(c(-c4ccc(Oc5ccccc5)cc4)n2)[Si](C(C)C)(C(C)C)OC3)cn1,0.7,-1.1,.,-0.9,3.8,-12.4[16.7 µM]
Cc1ccc(S(=O)(=O)CC(N)=O)cc1,7.3,0.2,4.0,-11.3,.,.
Cc1ccc(S(=O)(=O)c2nc(S(=O)(=O)c3ccccc3)sc2N2CCN(C)CC2)cc1,10.4,-3.1,4.1,0.7,88.0*,15.7
O=C(NCc1ccco1)c1cc(-c2ccccc2)nc2ccccc12,.,.,-19.7,-15.0,.,.
O=C(Nc1ccc2c(c1)[C@@H]1C[C@@H](CC(=O)N3CCOCC3)O[C@H](CO)[C@@H]1O2)C1CCOCC1,5.2,0.1,4.2,9.8,-11.2,24.4[16.7 µM]
Cc1nn(C)cc1NC(=O)C[C@@H]1CC[C@H]2[C@@H](COc3ccc(NC(=O)NC(C)C)cc3C(=O)N2C)O1,10.8,-1.2,2.7,6.5,0.1,16.4[16.7 µM]
O=C(c1ccc2c(c1)OCO2)N(c1ccccc1)C1C=CS(=O)(=O)C1 (stereo unspecified),.,.,.,-4.8,.,.
O=C(NNC(=O)C1CC1c1ccccc1)Nc1cccc(Cl)c1 (stereo unspecified),.,.,-11.5,10.7,.,55.6*
CC1C/C(=N\NC(=O)c2ccc([N+](=O)[O-])cc2)CC(C)(C)C1 (stereo unspecified),-10.5,-2.2,-10.1,5.2,14.9,-6.5
CC(C)(C)c1nnc(NC(=O)CCS(=O)(=O)c2ccccc2)s1,-8.3,0.3,-7.6,-10.5,96.8*,-7.4
Cn1nnnc1Sc1ncnc2scc(-c3ccc(C(F)(F)F)cc3)c12,35.1,-3.4,-12.4,-33.9,76.6*,-32.7
CCC(=O)N1CCC1(C)C(=O)Nc1cccc(OC)c1OC (stereo unspecified),-1.1,-1.7,.,-5.8,-12.6,58.1*
COc1ccc(CCn2ccc(O)c(Cc3c(F)cccc3Cl)c2=O)cc1OC,-6.6,0.8,42.7*,.,3.0,22.7
CC1(C)CC(=O)C2=C(C1)OC(c1ccc(O)cc1)C(C#N)=C2N (stereo unspecified),9.7,0.3,-16.7,3.6,81.1*,.
C[C@@H]1CN([C@H](C)CO)C(=O)c2cc(NC(=O)Nc3cccc4ccccc34)ccc2O[C@@H](C)CCCCO[C@@H]1CN(C)CC1CCCCC1,76.5*,1.3,-4.7,-5.3,-2.9,-1.5[16.7 µM]
COc1ccc(CN2C[C@H](C)[C@@H](OC)CN(C)C(=O)c3ccc(NC(=O)C4CC4)cc3OC[C@@H]2C)cc1,.,-3.8,-14.6,-0.5,6.9,.
SMILES,EWS-Fli block,CFTR F508del cor,INS-1E GSIS act,PGC1a acetyl inh,PAX8 reporter,Env fusion inh
CN=C1c2ccccc2CN1c1cccc(C(=O)OC)c1,.,.,88.6*,4.4,.,.
Cc1ccc(S(=O)(=O)N(C)C[C@@H]2Oc3ccc(NC(=O)Nc4ccc5c(c4)OCO5)cc3C(=O)N([C@H](C)CO)C[C@@H]2C)cc1,10.3,0.8,-19.6,-14.4,-23.9,60.1*[16.7 µM]
C[C@H]1CN([C@@H](C)CO)C(=O)Cc2cc(NC(=O)Nc3ccccc3)ccc2O[C@@H]1CN(C)S(=O)(=O)c1ccccc1,-13.2,-0.2,-1.9,-1.5,-23.1,-2.2[16.7 µM]
C[C@H](CO)N1C[C@H](C)[C@H](CN(C)C(=O)c2ccc(F)cc2)Oc2ncc(-c3ccncc3)cc2C1=O,-11.7,-3.0,2.7,7.3,.,-30.1[16.7 µM]
CCn1c(COc2ccc(Cl)cc2)nnc1SCc1nc2ccccc2[nH]1,.,.,.,27.2,.,113.9*
COc1ccc(NC(=O)Nc2ccc3c(c2)C(=O)N([C@@H](C)CO)C[C@H](C)[C@H](CN(C)Cc2ccc4c(c2)OCO4)OCCCC[C@H](C)O3)cc1,13.4,-3.6,-21.7,8.6,-0.7,82.6*[16.7 µM]
O=C(N/N=C/c1ccc([N+](=O)[O-])cc1)c1cccs1,-78.3,-0.7,19.8,-2.2,-125.1,-48.6
CCOc1ccc(-c2cc(N)n(S(=O)(=O)c3cccc4nsnc34)n2)cc1,-0.5,-0.3,3.7,6.3,14.2,63.8*
N=C(N)c1ccc(N=Nc2c(O)ccc3c2[nH]c2ccccc23)cc1,43.8,-1.3,46.5*,-5.4,26.3,.
O=C(COC(=O)[C@H](Cc1c[nH]c2ccccc12)NC(=O)c1cccs1)NCc1ccccc1,7.9,0.3,-12.7,-0.7,65.6*,.
CCC(=O)NC(c1ccco1)c1cc(Cl)c2cccnc2c1O (stereo unspecified),19.1,-2.7,7.6,-8.1,85.5*,?
CCC(=O)N1C[C@@H](C)[C@@H](OC)CN(C)C(=O)c2cc(NS(=O)(=O)CC)ccc2OC[C@@H]1C,1.7,0.8,5.1,11.3,-2.1,7.6[16.7 µM]
O=C(c1cccs1)N1C[C@@H](O)[C@H](n2cc(C3CC3)nn2)C[C@@H]1c1ccccc1,-7.9,-0.4,5.9,.,2.1,11.3
C[C@@H]1CN([C@@H](C)CO)C(=O)c2cc(NC(=O)Nc3cccc4ccccc34)ccc2O[C@@H](C)CCCCO[C@@H]1CN(C)Cc1ccc(C(F)(F)F)cc1,7.6,-0.1,15.0,-11.0,10.5,9.0[16.7 µM]
Cc1ccc(S(=O)(=O)Nc2ccc3c(c2)CC(=O)N([C@@H](C)CO)C[C@@H](C)[C@@H](CN(C)Cc2ccc(C(F)(F)F)cc2)O3)cc1,23.5,6.3,-2.1,-6.3,62.0*,28.7[16.7 µM]

# Screening data (PubChem BioAssay)
